WRN helicase inh: inhibitors of human WRN helicase; Potency, µM (highest dose often 114 µM), for inactives: top-dose activity change, negative = inhibition, most hits filed as inhibitors; 360,000 compounds, 0.46% hits; WRN helicase unwinding, fluorescent forked duplex, kinetic; Q14191; note: potency is the fitted concentration of half-maximal effect; nearly all actives have a fitted effect of over 55% in size
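Screening of the MLSMR collection measured strand separation of a quenched forked DNA duplex (100 nM) by 20 nM WRN with 2 mM ATP, all final. Compounds were preincubated with enzyme 15 min at room temperature.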
USP2a inh: blocks human ubiquitin-specific protease USP2a; O75604; USP2 core, Ub-CHOP2 coupled fluorogenic reporter, 485/531; Potency, µM (doses to about 38.3 µM), without a hit: at the highest dose activity change, negative = inhibition, most hits filed as inhibitors; 330,000 compounds, 0.01% hits; AID 463254;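 note: potency is the fitted concentration of half-maximal effect; plate controls were DMSO wells for no effect and full inhibition by NEM control for full effect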
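Cell-free coupled assay: 10nM USP2 core preincubated 30min RT with compound in Tris-HCl pH 8.0/CaCl2/CHAPS buffer, then 25nM Ub-CHOP2 and 25nM reporter substrate; fluorescence (Ex 485/Em 531) read after 60min RT, normalized to NEM inhibition, concentration-response curves fitted.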
PI5P4Ka inh: PI5P4K alpha (human) kinase inhibition. max response, %. PI5P4Kalpha enzyme, ADP-Glo luminescence, 60 min; hits give low values. P48426. 330,000 compounds, 1.2% hits; active = max response of -50% or lower; inconclusive = between -30% and -50%; inactive = -30% or higher; note: value at the top dose of about 77 µM
Target sequence (P48426 whole entry, looked up): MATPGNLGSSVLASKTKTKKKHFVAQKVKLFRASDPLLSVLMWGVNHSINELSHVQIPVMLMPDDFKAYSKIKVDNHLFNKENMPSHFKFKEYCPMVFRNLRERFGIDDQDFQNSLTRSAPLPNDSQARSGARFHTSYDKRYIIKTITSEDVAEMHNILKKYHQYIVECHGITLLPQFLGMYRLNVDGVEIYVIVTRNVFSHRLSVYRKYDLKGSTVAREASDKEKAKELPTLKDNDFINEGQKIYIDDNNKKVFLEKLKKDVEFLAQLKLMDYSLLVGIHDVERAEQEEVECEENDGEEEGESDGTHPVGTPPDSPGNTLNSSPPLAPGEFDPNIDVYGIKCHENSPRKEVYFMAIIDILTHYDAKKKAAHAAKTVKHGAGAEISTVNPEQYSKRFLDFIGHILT
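Human PI5P4Kalpha with substrate in 0.038 M HEPES pH 7.4, 0.28 mM EGTA, 0.1% CHAPS, 5% DMSO; reaction started with 5 microM ATP (final), 60 min at room temperature. ADP formed read by ADP-Glo luminescence.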
PLK1 PBD inh: blocks phosphopeptide binding to human PLK1 polo-box domain. P53350. Plk1 PBD binding of FITC phosphopeptide, fluorescence polarization. Potency, µM, for the others: max response, negative = inhibition, actives largely listed as inhibitors. 360,000 compounds, 2.8% hits. AID 720504; note: potency is the fitted concentration of half-maximal effect; series mostly up to about 57 µM; nearly all actives have a fitted effect of over 65% in size
USP1 inh: USP1/UAF1 (human) deubiquitinase inhibition | O94782 | recombinant USP1/UAF1, Ub-Rhodamine cleavage fluorescence | Potency, µM (titrated, usually from 57.1 µM), for inactives: top-dose activity change, negative = inhibition, hits mostly inhibitors | 390,000 compounds, 0.23% hits | AID 743255; note: potency is the fitted concentration of half-maximal effect; nearly all actives have a fitted effect of over 60% in size
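Step one: compound is pinned into 1nM USP1/UAF1 in HEPES pH 7.8 buffer with TCEP. Step two: 15 min room-temperature incubation. Step three: Ub-Rho (150nM final) starts cleavage, tracked by fluorescence over six one-minute reads.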
Numbers without * were called inactive; [ ] = dose if it differs, or a comment. Hits are enriched below; roughly 3.3% of the tested compounds scored in any of these assays. Unless noted, calls come from the whole dose curve; as a rule, active = well fitted curve in the direction sought with a large enough effect; inconclusive = small, poorly fitted or top-dose-only effect, or another doubt; inactive = no such curve, though single readings can be large; an effect the other way counts as inactive or inconclusive. Unless noted, % is set by controls: 0 for no effect and ±100 for the full control effect.

`CCc1nn(CC(=O)N2CCN(C)CC2)c(=O)c2cccn12` gave WRN helicase inh -0.6%, USP2a inh 0.2%, PI5P4Ka inh -0.1, PLK1 PBD inh -9.1% and USP1 inh -16.8%.
`CCN(Cc1ccccc1)C(=O)C1CCC(CNS(=O)(=O)c2ccc3c(c2)CCCC(=O)N3)CC1` (centres undefined) gave USP1 inh -23.2%.
`O=C(CCc1ccc(S(=O)(=O)NCc2ccccc2)cc1)N1CCN(Cc2ccc3c(c2)OCO3)CC1` gave WRN helicase inh -0.3%, USP2a inh 1.9%, PLK1 PBD inh -6.5% and USP1 inh 2.1%.
COCCCNC(=O)C1CCCN(c2nn3cc(-c4ccc(C)cc4)nc3s2)C1 (centres undefined) was read as USP1 inh -12.7%.
Screening CCC(C(=O)NC1CCC(C)CC1)n1nc(C)c2sc3ccccc3c2c1=O (centres undefined) returned USP1 inh -5.9%.
N#CC1=C(N)SC2(CCCCC2)SC1c1ccccc1 (centres undefined) was read as WRN helicase inh -11.3%, USP2a inh 0.2%, PI5P4Ka inh -16.4, PLK1 PBD inh 21.2µM* and USP1 inh -24.7%.
For Cc1cccc(OCc2cc(=O)n3c(-c4ccccc4)csc3n2)c1C the results were USP1 inh -20.7%.
Screening CCOC(=O)Cn1c(=O)n(CC2CCCO2)c2nc(-c3ccc(CC)cc3)nc(C(N)=O)c21 (centres undefined) returned USP1 inh -20.2%.
Screening Cc1ccc(C(=O)CSc2nnc(N)s2)c(C)c1 returned WRN helicase inh -2.2%, USP2a inh -0.6%, PI5P4Ka inh -7.0, PLK1 PBD inh -3.2% and USP1 inh -4.4%.
C=CCc1cccc2cc(C(=O)Nc3ccc(S(=O)(=O)Nc4nnc(CC)s4)cc3)c(=O)oc12 was read as WRN helicase inh -31.9%, USP2a inh -1.2%, PI5P4Ka inh 2.6, PLK1 PBD inh 21.2µM* and USP1 inh inconclusive.
COC(=O)c1ccccc1NC=C1C(=O)OC2(CCCCC2)OC1=O was read as WRN helicase inh -1.5%, USP2a inh -0.2%, PI5P4Ka inh -0.6, PLK1 PBD inh 4.23µM* and USP1 inh -9.2%.
Screening COc1ccc(CC(=O)Nc2sc3c(c2C(=O)Nc2ccc(C)cc2)CCCCC3)cc1 returned USP1 inh -20.0%.
For CN(N)c1nc2ccccc2nc1C(F)(F)F the results were WRN helicase inh 12.6%[57.1 µM], USP2a inh 0.2%, PI5P4Ka inh -11.7, PLK1 PBD inh 21.2µM* and USP1 inh -20.4%.
Cc1cccc(C)c1NC(=O)Cn1nnc(C(=O)Nc2c(C)cccc2C)c1N was read as USP1 inh -20.2%.
Screening CC(C)=CCc1cc(-c2oc3cc(O)cc(O)c3c(=O)c2O)ccc1O returned WRN helicase inh -4.2%[11.6 µM], PI5P4Ka inh -55.2*, PLK1 PBD inh -4.6% and USP1 inh -17.1%.
For COc1ccccc1C(=O)N(Cc1ccco1)Cc1ccccc1F the results were USP1 inh -24.3%.
Cc1cccc(C)c1NC(=S)N(c1ccccc1)C(C)C was read as WRN helicase inh 2.2%, USP2a inh -0.2%, PI5P4Ka inh -0.2, PLK1 PBD inh 29.9µM* and USP1 inh -26.6%.
COC(=O)[C@@]1(C)[C@H]2C(=O)N(C)C(=O)[C@H]2[C@H]2CN=C(SCc3ccccc3)N21 was read as WRN helicase inh 5.4%, USP2a inh 0.5%, PI5P4Ka inh 3.6, PLK1 PBD inh -3.8% and USP1 inh -26.1%.
`Cc1ccccc1Cn1c(CN2CCC(C(=O)NCCN(C)C)CC2)cc2ccccc21` gave USP1 inh -24.7%.
COc1ccc(NC(=O)Cn2ncc(Cl)c(Cl)c2=O)cc1S(=O)(=O)N1CCOCC1 was read as WRN helicase inh inconclusive, USP2a inh 1.6%, PI5P4Ka inh -77.8*, PLK1 PBD inh inconclusive and USP1 inh 4.4%.
O=S(=O)(NCC(c1ccco1)S(=O)(=O)c1cccs1)c1ccc(F)c(C(F)(F)F)c1 (centres undefined) was read as USP1 inh -27.0%.
CC(C)Cn1c(=S)[nH]c2cc(Cl)ccc21 was read as WRN helicase inh 2.0%, USP2a inh 0.8%, PI5P4Ka inh 1.4, PLK1 PBD inh 23.8µM* and USP1 inh inconclusive.
For COC(=O)c1ccc(NC(=O)c2c(Br)cnn2C)cc1 the results were WRN helicase inh 8.4%, USP2a inh 6.3%, PI5P4Ka inh -25.4, PLK1 PBD inh 23.8µM* and USP1 inh -21.7%.
`CCn1cc(C(=O)Nc2ccccc2C(=O)OC)c(=O)c2ccc(C)nc21` gave USP2a inh -0.6%.
`c1cc(-c2nsc(-c3ccncc3)n2)ccn1` gave WRN helicase inh -17.7%, USP2a inh 3.5%, PI5P4Ka inh -15.9, PLK1 PBD inh 18.9µM* and USP1 inh -24.1%.
Screening C/C(=N\NC(=O)CN(c1ccc(C)cc1)S(C)(=O)=O)c1cccs1 returned WRN helicase inh -5.2%, USP2a inh 1.5%, PI5P4Ka inh 10.2, PLK1 PBD inh -14.8% and USP1 inh -10.3%.
`COc1ccc(-c2cc(C(F)F)n3ncc(C(=O)N4CCc5ccccc54)c3n2)cc1` gave WRN helicase inh 5.1%, USP2a inh 3.3%, PI5P4Ka inh -7.7, PLK1 PBD inh 6.7µM* and USP1 inh -10.3%.
O=C(O)c1cccc(N2C(=O)C3C4C=CC(C4=C(c4ccccc4)c4ccccc4)C3C2=O)c1 (centres undefined) was read as WRN helicase inh -4.3%[57.1 µM], USP2a inh -7.5%, PI5P4Ka inh -11.4, PLK1 PBD inh 29.9µM* and USP1 inh -15.4%.
`O=c1[nH]c(=S)[nH]c2c1C(c1ccc(Br)cc1)c1c([nH]c(=S)[nH]c1=O)O2` gave WRN helicase inh 14.1µM*, USP2a inh inconclusive, PI5P4Ka inh -75.2*, PLK1 PBD inh 5.97µM* and USP1 inh inconclusive.
`COc1ccccc1CNC(=O)c1cc(Sc2cccc(Cl)c2)nc2ccccc12` gave USP1 inh -14.4%.
For CCOc1cc(NC(=O)c2ccccn2)c(OCC)cc1NC(=O)CC(C)C the results were WRN helicase inh 4.5%, USP2a inh -0.4%, PI5P4Ka inh 1.9, PLK1 PBD inh 21.2µM* and USP1 inh -23.6%.
`CCOc1ccc(NC2=CC(=O)CCC2)cc1` gave WRN helicase inh -2.6%, USP2a inh -0.4%, PI5P4Ka inh 4.9, PLK1 PBD inh -4.3% and USP1 inh -5.5%.
For Cc1ccc(F)c(NC(=O)/C(C#N)=C(\O)c2ccc(C(C)(C)C)cc2)c1 the results were WRN helicase inh -2.1%[11.6 µM], USP2a inh 5.0%, PI5P4Ka inh -28.1, PLK1 PBD inh 29.9µM* and USP1 inh 22.4µM*.
`CCN1C(=O)[C@H]2[C@@H](c3ccc(-c4ccc(Cl)c(Cl)c4)c(OC)c3)N[C@@](C)(C(=O)OC)[C@H]2C1=O` gave WRN helicase inh 8.0%, USP2a inh 0.5%, PI5P4Ka inh -60.0*, PLK1 PBD inh -14.6% and USP1 inh -25.5%.
